Source: PubChem BioAssay (National Center for Advancing Translational Sciences (NCATS))
AmpC inh no det = inhibitors of E. coli AmpC beta-lactamase without detergent; P00811; AmpC nitrocefin hydrolysis, absorbance 480 nm, no detergent; Potency, µM (highest dose often 28.7 µM); 71,000 compounds, 1.8% hits; AID 585
Target sequence (P00811 whole entry, looked up): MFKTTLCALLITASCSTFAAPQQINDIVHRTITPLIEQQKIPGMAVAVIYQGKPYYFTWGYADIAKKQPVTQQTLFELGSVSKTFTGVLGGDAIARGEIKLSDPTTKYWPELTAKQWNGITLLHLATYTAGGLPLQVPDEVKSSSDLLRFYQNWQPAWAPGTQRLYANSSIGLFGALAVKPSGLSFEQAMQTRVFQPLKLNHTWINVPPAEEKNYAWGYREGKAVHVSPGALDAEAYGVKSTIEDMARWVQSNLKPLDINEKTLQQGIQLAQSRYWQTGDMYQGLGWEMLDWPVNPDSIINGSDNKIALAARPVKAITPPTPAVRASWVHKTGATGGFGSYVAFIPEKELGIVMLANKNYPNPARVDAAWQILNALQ
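AmpC, 20 mM phosphate pH 7.0; 15 min cpd preinc, RT; start with nitrocefin (800 uM stock); A480 kinetic read, 20 s intervals, 4 min. No-enzyme wells = negative control.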
LT uptake inh = anthrax lethal toxin internalization inhibition | AID 912 | Potency, µM (doses to about 40 µM), usual class: inhibitors | Cells, anthrax lethal toxin internalization, FRET ratio (460/530) | 70,000 compounds, 0.67% hits; note: nearly all actives have a fitted effect of over 50% in size
SmPrx2 inh = Schistosoma mansoni Prx2 inhibition; S. mansoni Prx2 activity coupled to TGR/GSH (TGR is thioredoxin glutathione reductase), NADPH fluorescence loss, qHTS; Potency, µM; 65,000 compounds, 0.07% hits
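Coupled assay in which S. mansoni TGR passes NADPH reducing equivalents via glutathione to Prx2, which reduces H2O2. Compounds were preincubated 15 min at room temperature with 25 nM TGR/50 nM Prx2 mix. Kinetic NADPH fluorescence loss (ex 365/em 450 nm) was monitored.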
AmpC det inh = inhibitors of E. coli AmpC beta-lactamase with detergent; Potency, µM (top dose mostly 28.7 µM); AID 584; 71,000 compounds, 0.09% hits; purified AmpC, nitrocefin hydrolysis with detergent; P00811; active = well fitted curve in the direction sought with a large enough effect; inconclusive = small, poorly fitted or top-dose-only effect
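E. coli AmpC (5.3 nM) in 20 mM phosphate pH 7.0 with 0.01% Triton X-100, preincubated 15 min RT with compound; nitrocefin (2 uL of 800 uM stock) hydrolysis followed by 480 nm absorbance every 20 s over 4 min.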
Hits are given with their value; 0 = inactive; ? = inconclusive; - = not tested or not shown; ! = not active in a repeat; [ ] = dose if it differs, or a comment. Hits are enriched below; roughly 2.4% of the tested compounds scored in any of these assays. Unless noted, calls come from the whole dose curve.

SMILES	AmpC inh no det	LT uptake inh	SmPrx2 inh	AmpC det inh
Oc1c(Cl)c(Cl)c(Cl)c(Cl)c1Cl (tested in a mixture with another compound)	0[5.75 µM]	0[8 µM]	0	0[5.75 µM]
O[Si@](CCCN1CCCCC1)(c1ccc(F)cc1)C1CCCCC1	0	0	0	0
CCC(=O)c1ccc(OCC(O)CN2CCOCC2)cc1 (stereo not drawn)	0	0	0	0
Cc1ccsc1-c1nc(CSCC(=O)N2CCN(c3ccccc3)CC2)c(C)o1	0	15.8µM	0	0
Cc1nnc(NC(=O)CCCCCN2C(=O)C3C4C=CC(C4)C3C2=O)s1 (stereo not drawn)	4µM[single pt active]	0	-	0
COc1ccc2c(c1)[C@]1(C)CCC[C@](C)(CO)[C@@H]1CC2	0	0	0	0
CC(C)Cc1cc(C(=O)Nc2ccc(F)cc2F)no1	4µM[single pt active]	0	0	0
COC(=O)c1ccc(-c2nc(-c3ccc(Br)o3)no2)cc1	4µM[single pt active]	0	0	0
CC(CCc1ccco1)NC(=O)Cn1ncc2c(=O)oc3ccccc3c21 (stereo not drawn)	4µM[single pt active]	0	0	0
CCOC(=O)c1ccc2ncc(C(=O)OCC)c(NCCN(C)C)c2c1	3.16µM[single pt active]	0	0	0
CC#C[C@@]1(O)CC[C@@H]2[C@@H]3CCC4=CC(=O)CCC4=C3[C@@H](c3ccc(N(C)C)cc3)C[C@]21C	0	?	0	0
COc1ccc(-n2c(Cc3cc(=O)[nH]c(=O)[nH]3)nnc2SCC(=O)NC2CCCC2)cc1	4µM[single pt active]	0	0	0
CC1=C(C(=O)OC(C)C)C(c2c[nH]c3ccccc23)n2ncnc2N1 (stereo not drawn)	4µM[single pt active]	0	0	0
CCC(Sc1nccn1C)C(=O)Nc1cccc2ccccc12 (stereo not drawn)	0	0	0	0
N#Cc1nc(-c2ccccc2F)oc1NCCN1CCOCC1	3.98µM[single pt active]	0	0	0
O=[N+]([O-])c1ccc2c(N=Nc3ccc4ccccc4c3O)c(O)cc(S(=O)(=O)O)c2c1	0[5.75 µM]	?	0	0[5.75 µM]
CC(=O)c1ccc(OCC(O)CN2C(C)(C)CC(O)CC2(C)C)cc1 (stereo not drawn)	4µM[single pt active]	0	0	0
COc1ccccc1OC[C@H](O)CN1CCN(CC(=O)Nc2c(C)cccc2C)CC1	0	0	0	0
Nc1nc2n(n1)C(c1ccccc1)CC(c1ccc(F)cc1)N2 (stereo not drawn)	4µM[single pt active]	0	0	0
CN(C)c1ccc(-c2ccc3ncnc(-n4ccnc4)c3c2)cc1	0	7.9µM	0	0
c1ccc2c(N3CCCCC3)nc(N3CCCC3)nc2c1	0	10µM	0	0
O=C(Nc1nnc(N2CCCCCC2)s1)c1cc(-c2ccc(Br)cc2)on1	4µM[single pt active]	0	0	0
NNC(N)=S	0	0	-	0
Cc1ccccc1OCc1nc(-c2ccc(NC(=O)c3ccco3)cc2)no1	0	?	0	0
COc1ccc(-c2noc(CN(C)S(=O)(=O)c3ccc(Cl)cc3)n2)cc1OC	0	12.6µM	0	0
SMILES	AmpC inh no det	LT uptake inh	SmPrx2 inh	AmpC det inh
Cc1ccc2c(CC(=O)OCc3csc(C)n3)coc2c1	0	0	0	0
COc1ccc(-c2cc(C(=O)NCc3ccccc3)no2)cc1OC	0.398µM	0	?	?
CC(C)c1ccc2oc(-c3cc(N)ccc3O)nc2c1	0	13µM	-	0
COC1=C[C@H]2[C@@H]3Cc4ccc(OC)c(O)c4[C@@]2(CCN3C)CC1=O	0	?	0	0
Nc1nc2n(n1)C(c1cccc(Br)c1)CC(c1ccc(F)cc1)N2 (stereo not drawn)	0	0	0	0
CCCNC(=O)c1cc(-c2ccc(O)cc2)on1	0	0	0	0
O=C(COC(=O)c1ccc(Br)o1)Nc1nc2ccccc2s1	5µM	0	-	0
O=C(NCC1CCCO1)C1CCN(S(=O)(=O)N2CCCC2)CC1 (stereo not drawn)	0	0	0	0
